The panel holds about 83,000 compounds, 20% with a hit somewhere; the sample as a whole holds those more often.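 Cell lines were cultured in 96-well plates, exposed to a single compound concentration, and assessed for percent growth 48 hours later.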 Unmarked numbers belong to inactive results. The source made the active and inactive calls. How the source made its calls: active means growth percent below 10; inactive means the rest.
Experiments:
Assay in all cases: NCI-60 one-dose screen, 48 h (100 = growth as untreated, 0 = no growth, -100 = all killed)
Settings in all cases: 10 µM
[1] = test system: SK-MEL-2 melanoma
[2] = test system: EKVX NSCLC
[3] = test system: SN12C renal
[4] = test system: UO-31 renal
[5] = test system: TK-10 renal
[6] = test system: ACHN renal
[7] = test system: CAKI-1 renal
[8] = test system: A498 renal
[9] = test system: CCRF-CEM leukemia
[10] = test system: MOLT-4 leukemia

| Structure (SMILES) | growth [1] | growth [2] | growth [3] | growth [4] | growth [5] | growth [6] | growth [7] | growth [8] | growth [9] | growth [10] |
| --- | --- | --- | --- | --- | --- | --- | --- | --- | --- | --- |
| CCOC(=O)C1=C(N)N(c2ccc(C)cc2)C2=C(C(=O)CC(C)(C)C2)C1c1ccccc1OC (stereo not given) | 110% | 92.2% | 99.6% | 78.7% | 107% | 103% | 97.7% | 102% | 99% | 106% |
| COC[C@@H](CC(C)C)N=C1NC(=O)/C(=C/c2ccc3ncoc3c2)N1 | -75.8% (active) | 18% | 15.1% | -8.68% (active) | 36.5% | 7.63% (active) | 6.77% (active) | -9.51% (active) | 15.2% | 11.3% |
| CC1=C(C(=O)OC(C)C)C(c2ccc(O)cc2)NC(=S)N1 (stereo not given) | 99.2% | 92.5% | 105% | 96.2% | 95.5% | 109% | 98% | 138% | 101% | 94.8% |
| O=C(CSc1nnc(-c2ccc3nc(-c4ccc(Cl)cc4)[nH]c3c2)o1)Nc1ccc(Br)cc1 | -69.6% (active) | 27.9% | -89.2% (active) | 21.9% | 86% | -62.5% (active) | -27.8% (active) | 66.1% | 6.06% (active) | -0.919% (active) |
| COc1ccc(/C=N/N=C(\C)c2ccc3c(c2)Nc2ccccc2S3)cc1O | 48.5% | 40.4% | 70.1% | 47% | 70.6% | 43.3% | 55.1% | 75.5% | 33.9% | 13.6% |
| O=C(c1ccc(Cl)cc1)C1[C@H](c2ccccc2Br)[C@@H](c2ccccc2)NC12C(=O)Nc1ccc(Br)cc12 (stereo not given in full) | -51% (active) | 14.7% | -63.5% (active) | 13.5% | 23.9% | 11.9% | 8.82% (active) | 74.5% | 5.86% (active) | -9.97% (active) |
| COC1=C[C@]23CCC(=O)N2CCc2cc4c(cc2[C@@H]3[C@@H]1OC(=O)CCCC(C)C)OCO4 | 101% | 80.4% | 104% | 36.3% | 66.1% | 32.1% | 48% | 25% | 59.7% | 9.63% (active) |
| C#CCNC(=O)CCC(=O)OC[C@]12CC[C@@H](C(=C)C)[C@@H]1C1CC[C@@H]3[C@@]4(C)CCCNC(C)(C)[C@@H]4CC[C@@]3(C)[C@]1(C)CC2 (stereo not given in full) | -66.1% (active) | 2.91% (active) | 19.2% | 33.5% | 11.6% | 26.6% | 17.3% | 68.5% | -13.2% (active) | -3.06% (active) |
| Cc1ccc(C(=O)N/C(=C2/OCCN2C)[P+](c2ccccc2)(c2ccccc2)c2ccccc2)cc1 | 81.1% | 75.4% | 86% | 85.4% | 102% | 114% | 102% | 122% | 73.5% | 84.4% |
| COc1ccc(C(=O)Nc2ccc(-c3ccc4c(c3)NC(=O)/C4=C\c3ccc[nH]3)cc2)cc1 | 99.5% | 7.85% (active) | 64.9% | 81.3% | 98.8% | 60.7% | 72.7% | 118% | 26% | 55.6% |
| Cc1ccc(-c2ccc(SCC(=O)Nc3ccc(S(N)(=O)=O)cc3Br)nn2)cc1 | 80.6% | 62.5% | 39.5% | 70.6% | 84.7% | 11.7% | 56.9% | 87.2% | 93.4% | 89.9% |
| C/C(=N\NC(N)=S)c1ccc(Nc2nc(SC(C)C)nc(-c3ccccc3)c2C#N)cc1 | 89.3% | 75.9% | 63.5% | 77.5% | 98.1% | 58.3% | 74.6% | 123% | 76.3% | 77.5% |
| N#Cc1ccc(-c2nn(-c3ccc(C(=O)O)cc3)cc2CNc2ccc(Cl)cc2)cc1 | 96.2% | 67.8% | 82.2% | 61.8% | 108% | 74.6% | 71.2% | 111% | 77.5% | 68.8% |
| COc1ccc(N2N=C(c3ccc4c(c3)OCCO4)CC2c2cccc(NC(=O)CCCNS(=O)(=O)c3ccc(F)cc3)c2)cc1 (stereo not given) | 88.4% | 57.9% | 74.8% | 58.8% | 78.2% | 70.7% | 53.9% | 86.5% | 67.7% | 34% |
| C=CC(=O)Nc1ccc(C(=O)/C=C/c2ccc(N(C)CCF)cc2)c(O)c1 | -53.4% (active) | -25% (active) | -60.2% (active) | -96.6% (active) | -23.7% (active) | -68.6% (active) | -90.8% (active) | 17.5% | 13.1% | -3.17% (active) |
| O=C(CSc1nnc(-c2c[nH]c3ccccc23)n1-c1ccccc1)c1ccc(Cl)cc1 | 33.7% | 25.6% | 64.6% | 54.8% | 84% | 57.5% | 64.5% | 57.3% | 92.7% | 104% |
| CCNCCCn1c2c(c3cc(OC)c(OC)cc3c1=O)C(=O)c1cc3c(nc1-2)OCO3 | 125% | 76.6% | -89.2% (active) | -97.8% (active) | 98.3% | 2.02% (active) | 7.87% (active) | 87.1% | 0.158% (active) | -14.2% (active) |
| O=C(CNc1nc(-c2ccccc2)cs1)Nc1ccc(Br)cc1 | -76.8% (active) | -95.9% (active) | -90.3% (active) | -98.2% (active) | -95.3% (active) | -100% (active) | -92.3% (active) | -89.6% (active) | 5.21% (active) | -12.4% (active) |
| Nc1nc(-c2ccccc2)cs1 | 61.6% | 32% | 68.2% | 29% | 83.5% | 59.5% | 69.9% | 94.7% | 43.3% | 35.1% |
| Cc1cc(C)nc(NS(=O)(=O)c2ccc(N/C(N)=N/c3nccc(-c4ccccc4)n3)cc2)n1 | 89.5% | 43% | 73.6% | 34.7% | 76.4% | 61.7% | 43.6% | 71.2% | 67.7% | 38.8% |
| O=C(CNc1nc(-c2ccccc2)cs1)Nc1ccc(Cl)cc1[N+](=O)[O-] | -50.1% (active) | -8.05% (active) | -28.7% (active) | -56.4% (active) | 0.433% (active) | -60.6% (active) | 2.07% (active) | 14.8% | 11.1% | 3.2% (active) |
| COc1ccc(/C=C/C(=O)c2ccc(NC(=O)CN3C(=O)NC(C)(c4ccccc4)C3=O)cc2)cc1 (stereo not given) | 93.4% | 91% | 95.3% | 56.8% | 109% | 84.5% | 79% | 119% | 78.3% | 49.7% |
| CN(CCO)c1oc(-c2ccccc2)nc1[P+](c1ccccc1)(c1ccccc1)c1ccccc1 | -33.8% (active) | 18.1% | -3.43% (active) | 74.3% | 24% | 56.3% | 59.7% | -7.19% (active) | 9.94% (active) | 13.4% |
| CCOC(=O)C1=C(N)N(c2ccccc2)C2=C(C(=O)CC(C)(C)C2)C1c1ccccc1OC (stereo not given) | 109% | 91.9% | 92.6% | 74.4% | 106% | 103% | 97.2% | 98.7% | 100% | 105% |
| CC(=O)C1=C(C)NC(SCC(=O)Nc2ccc(S(=O)(=O)Nc3cc(C)on3)cc2)=NC1c1ccccc1 (stereo not given) | 119% | 101% | 111% | 89.2% | 112% | 106% | 99.8% | 109% | 98% | 109% |
| O=C(/C=C/Nc1ccccc1)c1ccc2c(c1)Nc1ccccc1S2 | 78.1% | 81.4% | 69.2% | 93.1% | 96.2% | 84.3% | 91.5% | 120% | 94.2% | 89.7% |

From PubChem BioAssay (NCI)
